Records with an inconclusive call do not appear. The source made the active and inactive calls. Unless noted, the call rests on the fitted dose curve; in most records, active means well fitted curve in the direction sought with a large enough effect in the repeat runs; inconclusive means weak or mixed curves; inactive means no such curve, though single readings can be large; an effect the other way counts as inactive or inconclusive.
What was measured:
[1] = qHTS assay to identify small molecule antagonists of the retinoid acid receptor (RAR) signaling pathway - cell viability counter screen (AID 1159551); further: nearly all actives have a fitted effect of over 35% in size
In short: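 In this counter screen, the RARE-luciferase line C3RL4 was exposed for 6 h at 37 C and 5% CO2 to compounds with retinol at 1 uM final. Cellular ATP, read by luminescence, served as the viability measure.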

[2] = qHTS assay to identify small molecule antagonists of the retinoic acid receptor (RAR) signaling pathway (AID 1159552; further: nearly all actives have a fitted effect of over 50% in size; further: potency means the concentration at half of the fitted maximal effect)
In short: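 Luminescent RARE reporter read-out in C3RL4 cells: 6 hr co-treatment at 37 C of test compounds with retinol at 1 uM final. Cells plated overnight beforehand; luciferase reagent incubated 30 min at room temperature before reading.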

[3] = qHTS assay to identify small molecule agonists of the retinoic acid receptor (RAR) signaling pathway (AID 1159553); conditions: C3RL4 RARE luciferase reporter, agonist, 6 h; activation: at 73.3 µM (top of the series); further: potency means the concentration at half of the fitted maximal effect
In short: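 In this cell-based screen, 1,000 C3RL4 cells per well were cultured overnight, dosed with test chemicals in DMSO for 6 hr, and assessed for RARE luciferase luminescence.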

[4] = qHTS assay to identify small molecule antagonists of the estrogen related receptor (ERR) signaling pathway from Tox21 library - cell viability counter screen (AID 1224834); further: nearly all actives have a fitted effect of over 30% in size; further: potency means the concentration at half of the fitted maximal effect
In short: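 Counter screen run in ERR cells (2,000 cells/well): cells pre-incubated 6 h, then treated with compounds for 17.5 h at 37 C. Fluorescence was read 30 min after CellTiter-Fluor addition.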

[5] = target: Luciferin 4-monooxygenase (Photinus pyralis) (UniProt P08659); assay: qHTS assay to identify small molecule inhibitors of firefly luciferase (AID 1224835); further: nearly all actives have a fitted effect of over 25% in size; further: potency means the concentration at half of the fitted maximal effect
In short: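 Inhibition of purified Photinus luciferase is measured by luminescence. Substrate levels (D-luciferin, ATP) sit at their KM values. Each compound is tested in a concentration series.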

[6] = qHTS assay to identify small molecule antagonists of the constitutive androstane receptor (CAR) signaling pathway - cell viability counter screen (AID 1224837); further: nearly all actives have a fitted effect of over 45% in size; further: potency means the concentration at half of the fitted maximal effect
In short: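 CITCO at 50 nM final was added alongside compounds (15 concentrations) to double-stable hCAR/CYP2B6-2.2kb HepG2 cells. Following 23 hr at 37 C, cell viability was quantified by CellTiter-Fluor fluorescence intensity.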

[7] = qHTS assay to identify small molecule antagonists of the estrogen related receptor signaling pathway with the pleiotropic PPARgamma coactivator (PGC) from Tox21 10K library - cell viability counter screen (AID 1224840; active means well fitted cell-killing curve with a large enough effect in the repeat runs, not every such curve was filed as active; further: nearly all actives have a fitted effect of over 40% in size; further: potency means the concentration at half of the fitted maximal effect)
In short: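 Readout: fluorescence intensity from CellTiter-Fluor after 30 min at 37 C/5% CO2. Preceded by 17.5 h treatment of PGC/ERR cells with DMSO-dissolved compounds, added 6 h post-seeding.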

[8] = qHTS assay to identify small molecule agonists of the RXR signaling pathway - cell viability counter screen (AID 1159529); further: nearly all actives have a fitted effect of over 50% in size; further: potency means the concentration at half of the fitted maximal effect
In short: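 CellTiter-Glo luminescence gave viability in the wells also read for beta-lactamase. Cells (RXR-alpha-UAS-bla HEK 293T, 2% charcoal-stripped FBS medium) had 5 hr plating, then 16 hr compound exposure at 37 C; tetraoctyl ammonium bromide served as positive control.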

[9] = target: Nuclear receptor subfamily 1 group I member 3 (Homo sapiens) (UniProt Q14994); assay: qHTS assay to identify small molecule antagonists of the constitutive androstane receptor (CAR) signaling pathway (AID 1224838); further: nearly all actives have a fitted effect of over 40% in size; further: potency means the concentration at half of the fitted maximal effect
In short: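 Inhibition of CITCO-driven (50 nM final) CYP2B6 reporter expression is measured in HepG2 cells stably carrying hCAR. Fifteen compound concentrations are applied for 24 h at 37 C, followed by luciferase luminescence.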

[10] = target: Nuclear receptor subfamily 1 group I member 3 (Homo sapiens) (UniProt Q14994); assay: qHTS assay to identify small molecule agonists of the constitutive androstane receptor (CAR) signaling pathway (AID 1224839); further: nearly all actives have a fitted effect of over 15% in size
In short: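 Luminescent ONE-Glo read-out after 24 hr, 37 C exposure of double-stable HepG2-CYP2B6-hCAR reporter cells to a 15-point compound series, in the presence of 0.75 uM PK11195 (final).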

[11] = qHTS assay to identify small molecule antagonists of the estrogen related receptor signaling pathway with the pleiotropic PPARgamma coactivator (PGC) from Tox21 10K library (AID 1224841; call rule not given here; further: actives are mostly falling curves and most rising ones were filed inactive; nearly all actives have a fitted effect of over 50% in size)
In short: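 One-Glo luminescence, measured after half an hour at room temperature, quantified reporter output of PGC/ERR cells. These had been plated at 2,000 per well, incubated 6 h, dosed with compounds in DMSO, then kept 18 h at 37 C.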

[12] = qHTS assay to identify small molecule agonists of the constitutive androstane receptor (CAR) signaling pathway - cell viability counter screen (AID 1224836); further: nearly all actives have a fitted effect of over 45% in size
In short: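 Cell viability multiplexed with the CAR agonist screen: CellTiter-Fluor fluorescence after 23 hr at 37 C. HepG2-CYP2B6-hCAR cells got compounds at 15 concentrations with PK11195 at 0.75 uM final.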

[13] = qHTS assay to identify small molecule agonists of the estrogen related receptor signaling pathway with the pleiotropic PPARgamma coactivator (PGC) from Tox21 10K library (AID 1224842); further: nearly all actives have a fitted effect of over 15% in size
In short: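 Luminescence from One-Glo (30 min, room temperature) measured after PGC/ERR cells had 18 h at 37 C with pinned compound (23 nL in DMSO). Cells had been seeded at 2,000 per well and pre-incubated 6 h.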

[14] = qHTS assay to identify small molecule antagonists of the estrogen related receptor (ERR) signaling pathway - cell viability counter screen (AID 1224818)
In short: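 Viability of ERR cells, CellTiter-Fluor fluorescence; 17.5 h compound exposure at 37 C, DMSO vehicle; 30 min reagent incubation at 37 C/5% CO2.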

[15] = qHTS assay to identify small molecule antagonists of the estrogen related receptor (ERR) signaling pathway (AID 1224819;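 further: luminescence from an ERR-driven luciferase reporter measured with One-Glo reagent; nearly all actives have a fitted effect of over 50% in size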)
In short: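 Seed ERR cells 2,000/well; rest 6 h at 37 C/5% CO2; pin compounds in DMSO; incubate 18 h at 37 C; add One-Glo; wait 30 min at room temperature; measure luminescence.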

[16] = qHTS assay to identify small molecule agonists of the estrogen related receptor (ERR) signaling pathway (AID 1224820)
In short: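 Following a 6 h settling period, 2,000 ERR cells per well receive DMSO-dissolved compounds by pin tool and incubate 18 h at 37 C; agonist activity is scored from One-Glo luminescence read 30 min post-addition.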

[17] = test system: estrogen-related receptor alpha (ERRalpha) with PGC-1alpha coactivator, human; assay: qHTS assay to identify small molecule antagonists of the estrogen related receptor signaling pathway with the pleiotropic PPARgamma coactivator (PGC) (AID 1224821; calls by dose curve)
In short: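 Screening used NTP's PGC/ERR cells, dosed via pin tool with compound in DMSO alongside positive and negative controls. After 18 h at 37 C, One-Glo reagent sat 30 min at room temperature before luminescence detection.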

[18] = qHTS assay to identify small molecule antagonists of the estrogen related receptor signaling pathway with the pleiotropic PPARgamma coactivator (PGC) cell viability counter screen (AID 1224822)
In short: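 17.5 h compound treatment of PGC/ERR cells at 37 C; readout CellTiter-Fluor fluorescence; run alongside the PGC/ERR antagonist screen to flag cytotoxic compounds.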

[19] = qHTS assay to identify small molecule agonists of the estrogen related receptor signaling pathway with the pleiotropic PPARgamma coactivator (PGC) (AID 1224823)
In short: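 In this quantitative high-throughput screen, an 18 h, 37 C treatment of PGC/ERR cells with compounds in DMSO preceded a One-Glo luminescence read taken after 30 min at room temperature.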

Measured: Potency

Nuclear receptor subfamily 1 group I member 3 (Homo sapiens), sequence (Q14994 whole entry, looked up): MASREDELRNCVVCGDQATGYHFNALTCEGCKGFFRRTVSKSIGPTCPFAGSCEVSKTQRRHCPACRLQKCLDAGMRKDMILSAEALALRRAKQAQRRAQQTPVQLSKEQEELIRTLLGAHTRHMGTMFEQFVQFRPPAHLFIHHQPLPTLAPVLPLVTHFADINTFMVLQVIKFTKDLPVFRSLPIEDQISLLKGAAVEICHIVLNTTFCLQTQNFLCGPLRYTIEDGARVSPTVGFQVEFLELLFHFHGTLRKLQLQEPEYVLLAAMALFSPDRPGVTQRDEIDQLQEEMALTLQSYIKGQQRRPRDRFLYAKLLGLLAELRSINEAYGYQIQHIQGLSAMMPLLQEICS
Luciferin 4-monooxygenase (Photinus pyralis), sequence (P08659 whole entry, looked up): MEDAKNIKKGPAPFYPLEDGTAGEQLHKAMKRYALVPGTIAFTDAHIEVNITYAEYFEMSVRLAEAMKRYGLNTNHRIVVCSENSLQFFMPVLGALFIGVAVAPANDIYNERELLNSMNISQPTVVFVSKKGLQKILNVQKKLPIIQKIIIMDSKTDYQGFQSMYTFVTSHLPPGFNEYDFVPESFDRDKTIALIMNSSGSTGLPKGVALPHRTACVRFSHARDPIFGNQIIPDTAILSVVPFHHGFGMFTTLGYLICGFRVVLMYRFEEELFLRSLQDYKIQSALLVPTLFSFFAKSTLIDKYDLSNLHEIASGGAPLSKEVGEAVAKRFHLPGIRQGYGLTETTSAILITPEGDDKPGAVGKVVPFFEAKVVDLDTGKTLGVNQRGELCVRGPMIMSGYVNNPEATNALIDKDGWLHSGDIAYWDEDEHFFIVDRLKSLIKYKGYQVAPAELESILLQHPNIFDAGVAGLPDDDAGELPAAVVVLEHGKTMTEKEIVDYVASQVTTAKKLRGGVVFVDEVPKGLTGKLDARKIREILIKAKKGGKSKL

Nc1ccc(N=Nc2ccccc2)c(N)c1
inactive: [1] | [2]
active: [3] 0.238 µM | [4] 26.7 µM | [5] 2.47 µM | [6] 53.3 µM | [7] 26.7 µM

COc1cc(C(=O)NC2CCN(C)CC2)ccc1Nc1ncc2c(n1)N(C1CCCC1)CC(F)(F)C(=O)N2C
inactive: [5] | [10] | [11]
active: [8] 31.8 µM | [2] 2.5 µM | [4] 31.5 µM | [9] 8.88 µM | [7] 35.3 µM

COc1ccc(OC(=O)N(CC(=O)O)Cc2ccc(OCCc3nc(-c4ccccc4)oc3C)cc2)cc1
not listed: [2] | [3] | [14] | [15] | [16] | [17] | [18] | [19]
inactive: all other assays above

CC1(C)[C@H](C(=O)O)N2C(=O)C[C@H]2S1(=O)=O
inactive: [8] | [1] | [2] | [5] | [6] | [9] | [10] | [7] | [11]

O=C(O)CCc1nc(-c2ccccc2)c(-c2ccccc2)o1
not listed: [2] | [11]
inactive: all other assays above

Oc1c(I)cc(I)c2cccnc12
active: [4] 29.8 µM
inactive: [1] | [2] | [5] | [12] | [6] | [9] | [7] | [11]

CN(C)CCC=C1c2ccccc2C=Cc2ccccc21
not listed: [2] | [4] | [6] | [8] | [11] | [18]
inactive: all other assays above

C=Cc1ccc(S(=O)(=O)O)cc1
inactive: [1] | [2] | [12] | [6] | [7] | [11] | [13]
active: [5] 20 µM

COc1ccccc1N1CCN(CCCCNC(=O)c2ccc(-c3ccc(C(C)=O)cc3)cc2)CC1
inactive: [1] | [2] | [3] | [5] | [12] | [6] | [7]

CN(C(=O)CN(CCO)CC(=O)N(C)C(C)(C)Cc1ccccc1)C(C)(C)Cc1ccccc1
active: [2] 29.8 µM
inactive: [3] | [5] | [6] | [9] | [10] | [7] | [11] | [13]
